Experiment [1] is described as follows: Viability qHTS for spleen associated tyrosine kinase inhibitor (SYKi) naive MV4-11 cells (AID 1963823). Note: nearly all actives have a fitted effect of over 40% in size. The method, boiled down: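 Read-out: CellTiter-Glo luminescence. Exposure: 72 hr, 37 C, 5% CO2, 95% humidity. Cells: MV4-11 without SYK inhibitor history, 500/well, qHTS format.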
(In general: qHTS replaces the single test concentration by a dilution series.)

Experiment [2] is described as follows: Viability qHTS for spleen associated tyrosine kinase inhibitor (SYKi) drug resistant MV4-11 cells (AID 1963824). Note: nearly all actives have a fitted effect of over 35% in size. The method, boiled down:
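SYK inhibitor-resistant MV4-11 AML cells, 500 per well, added to predispensed compounds and incubated 72 hr at 37 C, 5% CO2. Viability measured by CellTiter-Glo luminescence after 10 min at room temperature.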

Results filed as inconclusive are left out. Values without a mark were called inactive. The source made the active and inactive calls. Calls come from the whole dose curve; as a rule, active = well fitted cell-killing curve with a large enough effect; inconclusive = small, poorly fitted or top-dose-only effect, or effect the other way; inactive = no such curve, though single readings can be large or run the other way.
Potency is the fitted concentration of half-maximal effect.

As for `CC/C=C\CCO[C@@H]1O[C@H](CO)[C@@H](O)[C@H](O)[C@H]1O`, the Potency entry in experiment [1] and in experiment [2] was “inactive” each time.

Take `COc1cc(C(=O)NC2CCN(C)CC2)ccc1Nc1ncc2c(n1)N(C1CCCC1)CC(F)(F)C(=O)N2C`: the Potency in experiment [1] was 0.0231 µM (active); in experiment [2], 0.0103 µM (active).

On to `CC(=O)Oc1ccc(C2(c3ccc(OC(C)=O)cc3)Oc3ccccc3NC2=O)cc1`, for which the Potency in experiment [1] is 5.8 µM (active); in experiment [2] it was 2.99 µM (active).

Consider `OC[C@H]1O[C@@H](OCCc2ccc(O)cc2)[C@H](O)[C@@H](O)[C@@H]1O`, for which the Potency result in experiment [1] and in experiment [2] was “inactive” in each case.

For the compound `Cc1ccc(NC(=O)c2cccc(C(C)(C)C#N)c2)cc1Nc1ccc2ncn(C)c(=O)c2c1`, the Potency in experiment [1] was 1.18 µM (active); in experiment [2], 1.48 µM (active).

`CC1=C(C)C(=O)OC(C(C)C2CCC3C4C5OC5C5(O)CC(OC6OC(CO)C(OC7OC(C)C(O)C(O)C7O)C(O)C6O)CC(O)C5(C)C4CCC23C)C1` (stereo not drawn): the Potency result in experiment [1] and in experiment [2] was “inactive” throughout.

For `CC1CC[C@]2(C(=O)O)CC[C@]3(C(=O)O)C(=CCC4[C@@]5(C)CC[C@H](O[C@@H]6O[C@H](CO)[C@@H](O)[C@H](O)[C@H]6O)C(C)(C)C5CC[C@]43C)C2C1C` (stereo partly drawn), the Potency result in experiment [1] and in experiment [2] was “inactive” in each case.

In the case of `CN(C)CCCCCCNC(=O)c1cccc(-c2cc(O)c3ncccc3c2)c1`, the Potency in experiment [1] was 2.59 µM (active); in experiment [2], 3.26 µM (active).

For `CC(C)C1=CC2C(CC[C@]2(C)O)[C@](C)(O)CC1` (stereo partly drawn), the Potency result in experiment [1] and in experiment [2] was “inactive” each time.

Take `COC1CC(OC2CCC3(C)C(=CCC4C3C(OC(C)=O)C(OC(=O)/C=C/c3ccccc3)C3(C)C(C(C)O)CCC43O)C2)OC(C)C1OC1CC(OC)C(OC2OC(C)C(OC3OC(CO)C(O)C(O)C3O)C(OC)C2O)C(C)O1` (stereo not drawn): the viability (% of control) in experiment [1] is 69.8% [at 9.25 µM]. Also, the viability, % of control in experiment [2] is 71.5% [at 9.25 µM].

`CCC(C)C(=O)OC[C@H]1O[C@H](O[C@H]2O[C@H](CO)[C@@H](O)[C@H](O)[C@H]2O)[C@H](O)[C@@H](O)[C@@H]1O` (stereo partly drawn): the Potency result in experiment [1] and in experiment [2] was “inactive” throughout.

Turning to `CC(C)(Cc1ccccc1)NCC(O)c1ccc(O)c(NS(C)(=O)=O)c1` (stereo not drawn), the Potency entry in experiment [1] and in experiment [2] was “inactive” throughout.

In the case of `CCC(C)/C=C(C)/C=C/C1=CC2=C(Cl)C(=O)C(C)(OC(C)=O)C(=O)C2=CN1CCCCC(N)C(=O)O` (stereo not drawn), the Potency entry in experiment [1] and in experiment [2] was “inactive” each time.

Consider `CCOc1cn(-c2ccc(F)cc2C)nc1C(=O)Nc1ccc(Oc2ccnc3cc(OC)c(OC)cc23)c(F)c1`, for which the Potency in experiment [1] is 0.259 µM (active); in experiment [2] it was 0.651 µM (active).

Consider `C[C@]1(O)CC[C@@H]2C(C(=O)O)=CO[C@@H](O[C@@H]3O[C@H](COC(=O)/C=C/c4ccc(O)c(O)c4)[C@@H](O)[C@H](O)[C@H]3O)[C@@H]21`, for which the Potency result in experiment [1] and in experiment [2] was “inactive” each time.

Regarding `CCn1c(-c2nonc2N)nc2c(C#CC(C)(C)O)ncc(OCC3CCCNC3)c21` (stereo not drawn), the figures for the Potency in experiment [1] and in experiment [2] were 13 µM (active) and 8.2 µM (active), respectively.

For the compound `C[C@@H]1O[C@@H](O[C@H]2[C@H](O)[C@@H](O)[C@H](OC3CCC4(C)C5CCC(C)(C(CO)OC6OC(CO)C(O)C(O)C6O)CC5=CCC4C3(C)C)O[C@@H]2CO)[C@H](O)[C@H](O)[C@H]1O` (stereo partly drawn), the Potency entry in experiment [1] and in experiment [2] was “inactive” throughout.

Take `c1ccc(-c2cnn3cc(-c4ccc(OCCN5CCOCC5)cc4)cnc23)cc1`: the Potency in experiment [1] is 0.0184 µM (active); in experiment [2] it was 0.058 µM (active).

For `CN1CCCN(C(=O)c2cccc(-c3ccc(/C=C4\C(=O)Nc5ccc(Cl)cc54)o3)c2)CC1`, the results for the Potency in experiment [1] and in experiment [2] were 0.184 µM (active) and 0.461 µM (active), respectively.

For the compound `C[C@H]1CC(=O)Nc2cccc(-c3cnn(C(C)(C)C)c3)c2N1`, the Potency entry in experiment [1] and in experiment [2] was “inactive” in each case.

Turning to `COc1cc(C(=O)NC2CCN(C)CC2)c(F)cc1Nc1ncc2c(n1)N(C1CCCC1)CC(F)(F)C(=O)N2C`, the Potency in experiment [1] is 0.0206 µM (active); in experiment [2] it was 0.0092 µM (active).

As to `C/C=C(\C)C(=O)OC[C@H]1O[C@H](O[C@H]2O[C@H](CO)[C@@H](O)[C@H](O)[C@H]2O[C@@H]2O[C@H](CO)[C@@H](O)[C@H](O)[C@H]2O)[C@H](O[C@@H]2O[C@H](CO)[C@@H](O)[C@H](O)[C@H]2O)[C@@H](O)[C@@H]1O`, the Potency entry in experiment [1] and in experiment [2] was “inactive” in each case.

Take `C=C(C)C(=O)O[C@H]1[C@H]2C(=C)C(=O)O[C@@H]2C[C@@H](C)[C@@H]2O[C@@H]2C(=O)[C@](C)(O)[C@@H]1OC(C)=O`: the results for the Potency in experiment [1] and in experiment [2] were 2 µM (active) and 1.59 µM (active), respectively.

For the compound `CC1(C)CC[C@]2(C(=O)OC3OC(CO)C(O)C(O)C3O)CC[C@]3(C)C(=CCC4[C@@]5(C)CC[C@H](OC6OC(C(=O)O)C(O)C(O)C6O)C(CO)(CO)C5CC[C@]43C)[C@@H]2C1` (stereo partly drawn), the values for the Potency in experiment [1] and in experiment [2] were 0.693 µM (active) and 0.438 µM (active), respectively.

Values taken from PubChem BioAssay (NCATS).
